# D1 agonist = activates the human D1 dopamine receptor; actives 1% (n = 360,000); activation, % at 2 µM; P21728; HEK293 T-REx D1 cells, calcium flux, agonist mode
#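 Tetracycline-induced HEK293 TREx D1 cells, force-coupled to calcium signalling, were dye-loaded with a no-wash calcium kit. Compound was pin-added after a 10 s baseline. Fluorescence was read kinetically at 1 cycle/s for 180 s, with calcium rises flagged as agonism.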
# TRHR ag = activates the human TRH receptor. P34981. TRHR cells, calcium flux fluo-8, FDSS agonist mode. activation, % at 2 µM. actives 0.18% (n = 360,000). AID 493084
# Target sequence (P34981 whole entry, looked up): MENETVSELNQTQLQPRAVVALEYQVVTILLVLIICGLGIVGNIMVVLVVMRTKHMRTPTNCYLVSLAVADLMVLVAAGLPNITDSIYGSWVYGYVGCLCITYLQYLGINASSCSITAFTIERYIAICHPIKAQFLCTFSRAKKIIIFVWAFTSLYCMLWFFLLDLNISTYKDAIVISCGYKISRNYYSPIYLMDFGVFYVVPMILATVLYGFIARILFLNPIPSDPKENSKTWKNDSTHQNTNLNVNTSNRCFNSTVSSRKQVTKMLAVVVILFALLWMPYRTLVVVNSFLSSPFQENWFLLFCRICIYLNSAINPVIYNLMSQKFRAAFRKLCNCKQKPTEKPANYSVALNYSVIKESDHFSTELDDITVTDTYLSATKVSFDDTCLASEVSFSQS
#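 Agonist-mode FDSS calcium read (Ex 480/Em 530, 1 s cycles) in 1536-well TRHR cells with fluo-8 dye, after 10-cycle baseline and 23 nL compound addition; TRH at EC20 (10 nM final) added afterwards for the enhancer phase.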
# D1 antag = blocks dopamine activation of the human D1 receptor; P21728; HEK293 TREx D1 cells, calcium flux, dopamine EC80; stronger effect = lower value; activity change, negative = inhibition, % at 10 µM; actives 3.2% (n = 360,000); AID 504652; in the data active = activity change below about -30%
#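 After overnight tetracycline induction at 30 C, force-coupled D1 HEK293 cells took up a no-wash calcium dye at room temperature. Compounds were added and monitored 180 s, and the response to EC80 dopamine was then recorded.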
# D1 potentiator = enhances dopamine response at the human D1 receptor | P21728 | actives 0.036% (n = 360,000) | HEK293 TREx D1 cells, calcium flux, dopamine EC20 potentiation | AID 504651 | potentiation, % at 10 µM; in the data active = potentiation above about 30%
# TRHR PAM = TRH receptor (human) allosteric enhancement; AID 493056; TRHR cells, fluo-8 calcium fluorescence, EC20 TRH enhancement; P34981; actives 0.66% (n = 360,000); enhancement, % at 2 µM; in the data active = enhancement above about 30%
#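 TRHR-expressing cells loaded with fluo-8 calcium dye were read kinetically (ex 480/em 530) during compound addition, then stimulated with an EC20 of TRH (10 nM final). Enhancement of the Gq-mediated intracellular calcium response was scored.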
# A number is an active result; – = inactive; · = no result shown; ! = repeats disagree. The list is not random: actives were taken first. Their share in the collection is about 4.7%. Cut-off read from the data, not from the text of the source, unless noted: active = activation above about 30%; inactive = the rest.
SMILES,D1 agonist,TRHR ag,D1 antag,D1 potentiator,TRHR PAM
Fc1ccc(-c2onc3ccc(C4OCCO4)cc23)cc1,–,–,-56,–,–
Cc1ccc(NS(=O)(=O)c2cc(C(=O)NCc3ccccn3)ccc2Cl)cc1C,–,–,-30.9,–,–
O=C(OCC(=O)N1CCCC1)c1ccc(S(=O)(=O)N2CCOCC2)cc1,–,–,–,–,–
COc1ccc(C)cc1NC(=O)Nc1ccccc1,–,–,–,–,–
FC(F)(F)c1ccccc1-n1c(-c2ccco2)n[nH]c1=S,–,–,–,31.9,–
Cc1ccc(O)c(/C=N/NC(=O)CN2CCCC2)c1,–,–,–,–,–
CCOc1ccc(NC(=O)/C(C#N)=C/c2ccc(N3CCCC3)c(C)c2)cc1,377,32,–,–,–
O=C1CCN2C=Nc3cccc4ccc1c2c34,170,136,–,–,–
O=C(NC1CCN(C(=O)NC2CCCCC2)CC1)c1ccco1,–,–,–,–,–
O=C1NC(=O)[C@@H]2C3c4ccccc4C=CN3[C@H](C(=O)c3cccs3)[C@H]12 (stereo partly specified),–,–,-69.9,–,–
O=C(CNC(=O)c1ccccc1Cl)NCC(c1cccs1)N1CCOCC1 (stereo unspecified),–,–,–,–,–
Cc1ccc(S(=O)(=O)N(CCC(=O)NCc2ccc(S(N)(=O)=O)cc2)c2ccccc2)cc1,–,–,–,–,–
CCc1ccc(C(=O)COC(=O)c2cnc(C)cn2)cc1,–,–,-32.6,–,–
Cc1ccc(S(=O)(=O)N2CCOCC2)cc1C(=O)NC(=S)N1CC(C)OC(C)C1 (stereo unspecified),–,–,-35,–,–
Cn1c(CNC(=O)CSc2nc(-c3ccccc3F)nc3cc(=O)[nH]n23)nc2ccccc21,–,–,-58,–,–
COc1ccc(C(=O)c2sc(Nc3ccccc3)nc2C)cc1,–,–,–,–,–
CN1CCN(c2ccc(NC(=O)c3ccc(Br)o3)cc2)CC1,–,–,-41,–,–
O=C(NC1CC(=O)N(c2ccccc2)C1)c1cccs1 (stereo unspecified),–,–,·,–,–
O=C(OCC(=O)c1cccs1)c1ccc(NC(=O)c2ccco2)cc1,–,–,-33.0,–,–
CCn1c(/C=C/c2c[nH]c3ccccc23)nc2ccccc2c1=O,–,–,–,–,–
O=C(O)[C@H]1CCCC[C@H]1C(=O)Nc1ccc(Nc2ccccc2)cc1,–,–,–,–,–
Cc1cc(C)nc(N2CCCC(C(=O)NCc3cccs3)C2)n1 (stereo unspecified),–,–,–,–,30
O=c1[nH]c(CN2CCN(C/C=C/c3ccccc3)CC2)nc2ccccc12,–,–,–,–,–
COc1ccc(S(=O)(=O)NCc2cn3c(C)csc3n2)cc1F,–,–,-49,–,–
CC(Oc1ccccc1)C(=O)Nc1nc2ccc(S(N)(=O)=O)cc2s1 (stereo unspecified),–,–,–,–,–
CCCOc1ccc(N2C(=O)CC(N3CCN(C(=O)c4ccco4)CC3)C2=O)cc1 (stereo unspecified),–,–,–,–,–
Cc1cccc(C(=O)NCCc2csc(C)n2)c1,–,–,-85.4,–,–
N#CC(C#N)=C1C=CC=CN1/C(=C\c1ccco1)C(=O)c1ccc(Cl)cc1,–,–,-52,–,–
COc1cc(OC)cc(C(=O)Nc2cccc(-c3ccc(N4CCOCC4)nn3)c2)c1,–,–,–,–,–
CNC(=S)N(Cc1ccc(OC)cc1)C1CC(=O)N(c2ccc(OC)cc2)C1=O (stereo unspecified),–,–,-36,–,–

# High-throughput results: PubChem, National Center for Advancing Translational Sciences (NCATS)
